HIF activator: HIF pathway transcriptional activation. U2OS HRE-luciferase reporter, luminescence; normalized: DMSO 0%, desferrioxamine 100%. activation, % at 7.5 µM (by protocol). 0.32% of 300,000 active;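 active = mean activation of at least 10% of the iron chelator positive control signal, with at least half of replicates also reaching 10%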
Mot1-301 SUMO: inhibitors of SUMOylation pathway: yeast Mot1-301 growth rescue. S. cerevisiae Mot1-301 growth rescue, ATP luminescence, 38.5C; percent above DMSO median, 100 means doubled. growth rescue, % at 18.8 µM. 1% of 320,000 active;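 active = every valid replicate shows activation above 250% relative to neutral control wells; inactive = the rest, any valid replicate at or below 250%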;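 also: OY570 slx delta 5 strain wells were the positive control but not used for scaling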
AI-2 QS mod: modulators of Vibrio harveyi AI-2 quorum sensing system; 0.4% of 300,000 active; activity change, % at 7.5 µM; Vibrio harveyi JMH597 AI-2 luminescence/OD600 ratio, 9 h; stronger effect = lower value; strain lacks LuxN and CqsS sensors; 0 = neutral-control median; in the data active = activity change below about -75%, passing the limit was not always enough;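 also: luminescence divided by OD600 gain over 9 h not by final OD600 alone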
ALR H2O2 inh: blocks human ALR sulfhydryl oxidase activity; P55789; purified ALR, DTT oxidation, H2O2 HRP-luminol luminescence; inhibition, % (test concentration not listed); 3.8% of 290,000 active;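 active = mean replicate inhibition above about 79%, with every replicate also reaching it, limit read from the data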
Target sequence (P55789 whole entry, looked up): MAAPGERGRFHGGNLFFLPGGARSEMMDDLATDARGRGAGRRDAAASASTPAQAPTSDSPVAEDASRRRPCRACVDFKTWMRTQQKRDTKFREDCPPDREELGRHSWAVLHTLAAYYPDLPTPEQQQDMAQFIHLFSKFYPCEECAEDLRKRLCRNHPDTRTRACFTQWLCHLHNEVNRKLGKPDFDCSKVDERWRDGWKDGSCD
* hit, by the source's call; nt = no result shown. An excerpt weighted towards active compounds, which were near 4.8% of everything screened.

SMILES	HIF activator	Mot1-301 SUMO	AI-2 QS mod	ALR H2O2 inh
O=C(NNC(=S)Nc1ccccc1)Nc1ccccc1	4	238	-7	46
O=C(NCc1cccnc1)c1ccc(COc2ccccc2Cl)cc1	0	11	32	98*
OCC1=C[C@@H](O)[C@@H]2C=CO[C@@H](O[C@@H]3O[C@H](CO)[C@@H](O)[C@H](O)[C@H]3O)[C@H]12	nt	-17	nt	nt
Cc1ccc(S(=O)(=O)N2CCN(C(=O)COC(=O)c3cnc(C)cn3)CC2)c(C)c1	0	-5	46	-6
Nc1cc(S(=O)(=O)N2CCCCC2)ccc1N1CCCCC1	nt	18	nt	nt
CC1C/C(=N/NC(=O)c2ccc(CSc3nc4ccccc4[nH]3)cc2)CC(C)(C)C1 (stereo unspecified)	0	1	9	-47
COC(CN(C(=O)CCl)C(C(=O)NC1CCCCC1)c1ccc(C)cc1)OC (stereo unspecified)	0	-22	20	97*
Fc1ccc(-n2c(CN3CCCCC3)n[nH]c2=S)cc1	0	4	24	87*
Cc1ccc(N2CC(=O)Nc3c(sc4nc(C)cc(C)c34)C2=O)cc1	26*	25	19	-8
Cc1occc1C(=O)Nc1c(F)c(F)c(F)c(F)c1F	-21	15	19	97*
CCCn1nc([N+](=O)[O-])c(C(C#N)c2nc3ccccc3s2)c(Cl)c1=O (stereo unspecified)	0	-26	25	97*
O=C(Cn1nnc(-c2ccccc2)n1)OCc1csc(-c2ccccc2)n1	0	-4	17	99*
Cc1noc(C)c1COC(=O)C1CCN(S(=O)(=O)c2ccc(F)cc2)CC1	nt	-2	nt	nt
O=C(O)C1Nc2ccc(OC(F)(F)F)cc2C2C=CCC12 (stereo unspecified)	-6	3	23	97*
CCN(CC)c1ccc(NC(=O)CNCc2ccccc2Cl)c(C)c1	0	4	-3	99*
COc1ccc2oc3cc(C)[n+]([O-])c(-c4ccc(C)cc4)c3c2c1	-1	8	39	93*
COc1ccc(NC(=O)CSc2nc3nc(C)cc(C)c3c(=O)[nH]2)cc1OC	nt	14	nt	54
CSCCC(=O)N1CCC(n2nccc2NC(=O)CCCc2ccccc2)CC1	0	3	3	-2
Cc1ccc(S(=O)(=O)N2[C@@H](c3ccc(Cl)cc3)C(C(=O)O)=CC[C@H]2c2ccc(C(C)C)cc2)cc1	nt	69	nt	95*
O=C(CN1CCCc2ccccc21)N/N=C/c1ccccc1	2	-13	10	23
CC(C)(C)C(=O)Nc1sc2c(c1C#N)CCN(Cc1ccccc1)C2	1	-20	12	nt
O=C(O)c1ccc(N/N=C/c2ccc(-c3ccc(Br)cc3)o2)cc1	0	22	-96*	nt
CCOc1cc(N2CCOCC2)c(OCC)cc1NC(=O)COC(=O)/C=C/c1ccc(OC(F)F)cc1	0	nt	2	nt
N#Cc1ccc(C(=O)Nn2cnnc2)cc1	0	-2	17	-11
CN(Cc1nc(-c2ccc(Cl)cc2)no1)C(=O)c1ccc2c(c1)OCO2	1	2	47	nt
SMILES	HIF activator	Mot1-301 SUMO	AI-2 QS mod	ALR H2O2 inh
Cc1cccc(/C=C/C(=O)c2cc(Br)ccc(=O)c2O)c1	0	7	2	98*
CC(C)Cc1c(O)nc(SCC(=O)Nc2ccc3c(c2)CCC3)[nH]c1=O	0	18	21	99*
C[C@@H]1O[C@@H](O[C@@H]2[C@@H](O)[C@H](OCCc3ccc(O)c(O)c3)O[C@H](CO)[C@H]2OC(=O)/C=C/c2ccc(O)c(O)c2)[C@H](O)[C@H](O)[C@H]1O	nt	-12	nt	98*
Cc1cc2c(s1)Nc1ccccc1N=C2N1CCN(C)CC1	-1	-1	21	94*
CC(NC(=O)c1cc(-c2ccncc2)nc2ccc(Br)cc12)C1CCCO1 (stereo unspecified)	-1	0	12	-13
N#Cc1c([N+](=O)[O-])cc([N+](=O)[O-])cc1S(=O)(=O)Cc1ccccc1	nt	237	nt	nt
Cc1cccc(NS(=O)(=O)c2ccc(C)c(C(=O)NCc3ccncc3)c2)c1	0	4	10	nt
CCN(CC)c1ccc(NC(=O)c2cccnc2)c(C)c1	0	-19	13	96*
CCCc1c(C(=O)NNc2cccc(Cl)c2)cnn1-c1ccccc1	0	478*	21	5
COc1cc(SC)ccc1C(=O)Nc1ccc(C)cc1C	10*	-8	43	-2

High-throughput results as filed in PubChem.
